Screens as filed in PubChem.
VDR inh: vitamin D3 receptor (human) inhibition | actives 0.93% (n = 400,000) | Potency, µM, actives largely listed as inhibitors | VDR-SRC2-3 peptide fluorescence polarization, 2 h | P11473
Target sequence (P11473 whole entry, looked up): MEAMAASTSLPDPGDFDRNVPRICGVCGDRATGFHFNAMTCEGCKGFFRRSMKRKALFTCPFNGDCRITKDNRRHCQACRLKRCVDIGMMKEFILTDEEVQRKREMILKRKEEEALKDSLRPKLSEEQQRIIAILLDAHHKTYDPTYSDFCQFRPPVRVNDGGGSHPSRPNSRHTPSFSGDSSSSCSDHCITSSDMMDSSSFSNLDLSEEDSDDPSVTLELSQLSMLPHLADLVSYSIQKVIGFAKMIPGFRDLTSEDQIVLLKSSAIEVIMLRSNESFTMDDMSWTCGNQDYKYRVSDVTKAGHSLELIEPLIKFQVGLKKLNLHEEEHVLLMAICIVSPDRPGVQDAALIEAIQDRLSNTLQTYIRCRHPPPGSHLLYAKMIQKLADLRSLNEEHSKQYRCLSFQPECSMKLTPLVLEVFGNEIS
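Inhibition of the VDR/SRC2-3 peptide interaction is quantified by fluorescence polarization. Compounds (23 nl, pintool) incubate with the reagents for 2 hours at ambient room temperature.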
KAT2A inh: GCN5L2 (KAT2A) acetyltransferase inhibition. Q92830. GCN5L2 HAT assay, ThioGlo1 CoA-SH fluorescence. Potency, µM (top dose mostly 58.9 µM), actives largely listed as inhibitors. actives 0.21% (n = 390,000). AID 504327
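ThioGlo1-coupled HAT assay: 20nM GCN5L2, 70uM acetyl-CoA, 75uM H3(1-25) peptide, pH 7.5. Fluorescence read at 340/540nm at start and after 20 min at room temperature.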
DT40 TDP1 no CPT: qHTS for Inhibitors of human tyrosyl-DNA phosphodiesterase 1 (TDP1): qHTS in cells in absence of CPT. Potency, µM (doses to about 46.2 µM), most hits filed as inhibitors. DT40 Tdp1-/- hTDP1 cells, no CPT, ATP luminescence, 48 h. AID 686978, 2013. actives 15% (n = 420,000); note: nearly all actives have a fitted effect of over 55% in size
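A cellular qHTS used chicken DT40 cells lacking endogenous Tdp1 but carrying stably transfected human TDP1. Compounds were applied without camptothecin, and cell growth kinetics were judged by ATP-dependent luminescence after ≥48 hr.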
DT40 TDP1 CPT: DT40-hTDP1 cell growth loss with CPT | AID 686979 | Potency, µM (top dose mostly 46.2 µM), usual class: inhibitors | chicken DT40 Tdp1-/-;hTDP1 cells + 20 nM CPT, ATP luminescence, 48 h | actives 12% (n = 420,000); note: nearly all actives have a fitted effect of over 55% in size
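Chicken DT40 Tdp1-/- cells stably complemented with human TDP1 were seeded at 400 cells/well in medium containing 20 nM camptothecin, exposed to pin-transferred compounds, and grown at 37 °C for at least 48 hr. Viability was read as ATP luminescence.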
TDP1 block: TDP1 (human) enzyme inhibition. Potency, µM (titrated, usually from 130 µM), hits mostly inhibitors. AID 485290. recombinant TDP1, AlphaScreen DNA substrate cleavage. Q9NUW8. actives 0.28% (n = 350,000); note: nearly all actives have a fitted effect of over 40% in size
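Enzyme-compound mixtures sat 15 min at room temperature, followed by a 5 min reaction with 15 nM final substrate and 10 min with AlphaScreen beads. Recombinant human Tdp1 was used at 1 nM final.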
PLK1 PBD block: inhibitors of human PLK1 polo-box domain binding; P53350; Plk1 PBD binding of FITC phosphopeptide, fluorescence polarization; Potency, µM, most hits filed as inhibitors; actives 2.8% (n = 360,000); AID 720504; note: series mostly up to about 57 µM; nearly all actives have a fitted effect of over 65% in size
Numbers stand for hits; [ ] = remark or other dose. Compounds with a hit are over-represented: about 18% of the library has one in this group of screens. Calls come from the whole dose curve; as a rule, active = well fitted curve in the direction sought with a large enough effect; inconclusive = small, poorly fitted or top-dose-only effect, or another doubt; inactive = no such curve, though single readings can be large; an effect the other way counts as inactive or inconclusive.

Screening COc1ccc(OCC(=O)Nc2c(C(=O)N3CCN(c4ccccc4)CC3)oc3ccccc23)cc1 returned VDR inh inactive, KAT2A inh inactive, DT40 TDP1 no CPT inactive, DT40 TDP1 CPT inconclusive and TDP1 block inactive.
Screening COc1ccc(/C=N/NC(=O)c2ccncc2)cc1CSc1nc2ccccc2s1 returned VDR inh inactive, KAT2A inh inconclusive, DT40 TDP1 no CPT inconclusive, DT40 TDP1 CPT inconclusive, TDP1 block inactive and PLK1 PBD block inactive.
`COc1ccc(/C=C/CN2CCC(C(=O)NC(c3ccc(F)cc3)c3ccc4ccccc4n3)CC2)cc1` (stereo not drawn) gave DT40 TDP1 no CPT 21µM, DT40 TDP1 CPT 18µM and PLK1 PBD block inactive.
Screening Cc1noc(C)c1C(=O)N1CCC1(C)C(=O)NS(=O)(=O)c1cccs1 (stereo not drawn) returned DT40 TDP1 no CPT inactive, DT40 TDP1 CPT inactive and PLK1 PBD block inactive.
For c1ccc(-c2noc(CN3CCN(c4cnccn4)CC3)n2)cc1 the results were VDR inh inactive, KAT2A inh inactive, DT40 TDP1 no CPT inconclusive, DT40 TDP1 CPT inconclusive and PLK1 PBD block 13.4µM.
For Cc1cc(C)cc(N2C(=O)CSC23C(=O)N(CC(=O)NC2CCCCC2)c2ccccc23)c1 (stereo not drawn) the results were VDR inh inactive, KAT2A inh inactive, DT40 TDP1 no CPT inconclusive, DT40 TDP1 CPT 21µM and TDP1 block inactive.
For COc1ccc(C(=O)NCCn2cc(SCC(=O)Nc3ccc(C)cc3)c3ccccc32)cc1 the results were VDR inh inactive, KAT2A inh inactive, DT40 TDP1 no CPT inconclusive, DT40 TDP1 CPT inconclusive and TDP1 block inactive.
For O=C1C2C(c3ccccc3)CC=CC2C(c2ccc(C(F)(F)F)cc2)N1Cc1ccccc1 (stereo not drawn) the results were VDR inh inactive and TDP1 block inactive.
`COc1ccc(NC(=O)COc2ccccc2C)cc1S(=O)(=O)N1CCCCC1` gave VDR inh inactive, KAT2A inh inactive, DT40 TDP1 no CPT 8.2µM, DT40 TDP1 CPT inconclusive, TDP1 block inactive and PLK1 PBD block inactive.
`COc1ccc(OC)c(CCNC(=O)CN2C(=O)CCSc3ccccc32)c1` gave VDR inh inactive, KAT2A inh inactive, DT40 TDP1 no CPT inactive, DT40 TDP1 CPT inactive and PLK1 PBD block inactive.
`C=CCc1cccc(/C=N/NC(=O)C(C)Nc2cccc(C)c2)c1O` (stereo not drawn) gave VDR inh inactive, KAT2A inh inactive, DT40 TDP1 no CPT 2.9µM, DT40 TDP1 CPT 4.1µM, TDP1 block inactive and PLK1 PBD block inactive.
`CCOc1ccc(Cc2n[nH]c(=S)n2Cc2ccccc2)cc1` gave VDR inh inactive, KAT2A inh inactive, DT40 TDP1 no CPT 16µM, DT40 TDP1 CPT inconclusive, TDP1 block inactive and PLK1 PBD block inactive.
For CC1CN(CCNC(=O)C2CCCc3c2[nH]c2ccccc32)Cc2ccccc2O1 (stereo not drawn) the results were DT40 TDP1 no CPT inconclusive and DT40 TDP1 CPT inactive[9.04 µM].
`CSCCC(NC(=O)OCc1ccccc1)C(=O)O` (stereo not drawn) gave VDR inh inactive, KAT2A inh inactive, DT40 TDP1 no CPT inactive, DT40 TDP1 CPT inactive, TDP1 block inactive and PLK1 PBD block inactive.
`Brc1ccc(N=Nc2ccc3ccccc3n2)cc1` gave VDR inh inactive, KAT2A inh inactive, DT40 TDP1 no CPT inconclusive, DT40 TDP1 CPT inactive, TDP1 block inactive and PLK1 PBD block inactive.
`O=C(C[n+]1cccc(/C=N/O)c1)NC(=O)Nc1ccccc1` gave DT40 TDP1 no CPT inactive and DT40 TDP1 CPT inactive.
For CCN1CCN(C(=O)c2c(-c3c(Cl)cccc3Cl)noc2C)CC1 the results were VDR inh inactive, KAT2A inh inactive, DT40 TDP1 no CPT inactive, DT40 TDP1 CPT inactive and PLK1 PBD block inactive.
`CCCCNC(=O)c1ccccc1C(=O)NCCCC` gave VDR inh inconclusive, KAT2A inh inactive, DT40 TDP1 no CPT 29.1µM, DT40 TDP1 CPT 29.1µM, TDP1 block inactive and PLK1 PBD block 5.32µM.
For Cc1ncc(CN2CCCC(C(=O)Nc3ccc(-c4cccc(F)c4)cc3)C2)n1C (stereo not drawn) the results were VDR inh inactive, KAT2A inh inactive, DT40 TDP1 no CPT inconclusive, DT40 TDP1 CPT 23µM, TDP1 block inactive and PLK1 PBD block inactive.
O=C1NC(=O)C(c2ccccc2)(C2CCCC2)N1 (stereo not drawn) was read as VDR inh inactive, DT40 TDP1 no CPT inactive, DT40 TDP1 CPT inactive and PLK1 PBD block inactive.
Screening CN(C)c1ccc(/C=N/NC(=O)c2ccc(NC(=O)c3ccccc3)cc2)cc1 returned VDR inh inactive, KAT2A inh inactive, DT40 TDP1 no CPT inconclusive, DT40 TDP1 CPT inactive and PLK1 PBD block inactive.
CCCCNC(=O)C1C(c2ccccc2)=Nc2ccccc2N1C(=O)c1ccc2c(c1)OCO2 (stereo not drawn) was read as DT40 TDP1 no CPT inconclusive, DT40 TDP1 CPT inconclusive and PLK1 PBD block inactive.
Screening CCCNC(=O)COCc1cc(-c2ccc(F)cc2)on1 returned VDR inh inactive, KAT2A inh inactive, DT40 TDP1 no CPT inconclusive, DT40 TDP1 CPT inactive and TDP1 block inactive.
Cc1ccc([C@H]2N[C@]3(CCCN(Cc4ccc(Br)cc4)C3=O)[C@H]3C(=O)N(C)C(=O)[C@@H]23)cc1 was read as DT40 TDP1 no CPT 13µM, DT40 TDP1 CPT inactive and PLK1 PBD block inactive.
`CC(C)c1ccc(NS(=O)(=O)c2cc(Br)cc3c2N(C(=O)C2CC2)CC3)cc1` gave VDR inh inactive, KAT2A inh inactive, DT40 TDP1 no CPT 4.6µM, DT40 TDP1 CPT 8.2µM and TDP1 block inactive.
`N#CC1=C(S)N(c2ccc(F)cc2)C2(CCCCC2)NC1=O` gave VDR inh inconclusive, KAT2A inh inactive, DT40 TDP1 no CPT inactive, DT40 TDP1 CPT inconclusive, TDP1 block inactive and PLK1 PBD block inactive.
